NCOA2 inhibitor: inhibits human steroid receptor coactivator 2. HEK293 GAL4-SRC2 luciferase reporter, luminescence. inhibition, % at 9 µM. actives 0.17% (n = 370,000). Q15596. AID 651957;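 active = inhibition above the mean inhibition of all tested compounds plus 3 SD, set per campaign, cut at about 52% in these data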;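 also: 0% = DMSO treated cells and 100% = cells given Gossypol at 36 µM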
LRH-1 inv ag: suppresses constitutive activity of human LRH-1; inhibition, % at 3.6 µM; actives 0.13% (n = 360,000); HEK293T StAR-luciferase reporter, LRH-1 transfected, 24 h;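 active = inhibition above the mean inhibition of all tested compounds plus 3 SD, cut at about 73% in these data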;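 also: 0% = DMSO wells and 100% = reporter-only cells lacking LRH-1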
NCOA1 inh: inhibits human SRC1 coactivator. Q15788. HEK293 GAL4-SRC1 luciferase reporter, luminescence. inhibition, % at 3.6 µM. actives 0.12% (n = 360,000);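 active = inhibition above the campaign mean plus 3 SD, with each screening campaign given its own cutoff, cut at about 60% in these data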;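 also: 0% = DMSO treated cells and 100% = gossypol at 36 µM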
LMP1 NFkB inh: Epstein-Barr LMP1 NF-kappaB reporter inhibition | LMP1-induced NF-kappaB luciferase reporter cells, luminescence | inhibition, % at 12.5 µM | actives 0.69% (n = 350,000) | AID 504558; in the data active = inhibition above about 41%;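 also: 0% = neutral control wells and 100% = reference inhibitor control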
SRC3 inh: human NCOA3 inhibition | Q9Y6Q9 | HEK293 GAL4-SRC3 luciferase reporter, luminescence | inhibition, % at 3.6 µM | actives 0.17% (n = 360,000) | AID 588352;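 active = inhibition above a per-campaign cutoff, the mean of all compounds plus 3 SD, cut at about 60% in these data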;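 also: 0% = DMSO-treated cells and 100% = gossypol-treated cells at 36 µM; higher means less SRC3-driven luciferase light from the GAL4 reporter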
Starred values were filed as active, the others as inactive; i = inactive; / = no result given; ! = a repeat was not active. Most compounds without a hit are left out; they make up all but 0.78% or so of the library.

SMILES	NCOA2 inhibitor	LRH-1 inv ag	NCOA1 inh	LMP1 NFkB inh	SRC3 inh
C[C@H]1Cn2nnc(-c3ccccc3)c2Cn2c3ccccc3c(=O)n21	-6	/	/	/	/
Cc1ccc(-n2cc(C(=O)c3ccccc3O)cn2)cc1	-4	-8	-12	78*	-12
O=C(Nc1ccc(Cl)cc1)Nc1cccc(C(=O)O)c1	-63	-191	-133	62*	-88
COc1ccc(CC(/C=C/c2ccc(F)cc2)c2ccccc2)cc1 (configuration not stated)	-18	/	/	/	/
CCOc1ccc(-c2nc(CSCC(=O)NC3CC3)c(C)o2)cc1	/	9	-75	15	2
C#CCCCN([C@@H](CC(C)C)C(=O)OC)S(=O)(=O)c1ccccc1Br	18	/	/	/	/
COc1ccccc1C(=O)O/N=C(\N)c1ccccn1	-15	-125	-201	22	-64
CC(C)(C)NCC(=Cc1ccccc1)C(=O)c1ccccc1	68*	82*	51	87*	56
Cc1ccc(N(C(=O)CCl)C(C(=O)NC2CCCCC2)c2cccnc2)cc1C (configuration not stated)	63*	/	/	/	/
COC(=O)C(NS(=O)(=O)c1ccc(N2CCCC2=O)cc1)c1ccccc1 (configuration not stated)	-6	-4	-25	67*	0
Cc1ccc(NC(=O)Nc2ccc(C(=O)N3CCOCC3)cc2)cc1	-8	7	-6	7	20
CCOC(=O)[C@]12CCCC3=C1N(CCC3)C(=O)[C@@H](CC(=O)NCCCCc1ccccc1)C2	20	/	/	/	/
COc1cccc(-c2nnc(SCC(=O)Nc3ccc(Oc4ccccc4)cc3)n2Cc2ccco2)c1	-26	/	/	/	/
O=C(CN1C(=O)c2ccccc2S1(=O)=O)c1ccc(Cl)cc1Cl	87*	59	55	79*	62*
COC(=O)CCC(=O)OC1(C)C(=O)C=C2C=C(C3CC3)N(Cc3ccccc3)C=C2C1=O (configuration not stated)	-4	2	-5	-4	-2
CN1CCN(CC(=O)Nc2nc3c(s2)CCCC3)CC1	-9	4	14	-1	0
Cc1ccc(S(=O)(=O)N2CCCCC2)cc1NC(=O)CNc1ccccc1N1CCCC1=O	9	-2	-12	42*	3
CCOC(=O)[C@]12CCCC=C1N(CCCOC)C(=O)[C@@H]2CC(=O)NCc1ccc(C)o1	10	/	/	/	/
O=C(NCc1ccco1)C1CC(=O)N(c2cccc(Cl)c2)C1 (configuration not stated)	6	0	-11	65*	-25
COc1ccc(CNC[C@@H](CCCCN(C)Cc2ccc(OC)cc2)N2C[C@H](c3ccccc3)N(CCc3ccc(Cl)c(Cl)c3)C(=O)C2=O)cc1	/	-10	1	89*	4
O=c1cc(-c2ccc(O)c(O)c2)oc2c1ccc1ccccc12	0	-10	-8	3	-51
O=C1/C(=C/c2cccnc2)CCc2c1[nH]c1ccccc21	6	-115	10	11	0
COc1cccc(-c2nnc(SCC(=O)OC(C)C)n2-c2ccc(Cl)cc2)c1	5	/	/	/	/
CCOC(=O)CC[C@@H]1CC[C@]2(CCCN(Cc3cccs3)C2)O1	-13	/	/	/	/
Clc1cccc(CN2CCCCCC2)c1	-20	8	-15	80*	7
SMILES	NCOA2 inhibitor	LRH-1 inv ag	NCOA1 inh	LMP1 NFkB inh	SRC3 inh
COc1ccc(C2CC(=O)C(c3ccccc3)=CN2Cc2ccccc2)cc1 (configuration not stated)	15	/	/	/	/
CCCCCCCCN1C(=O)[C@@H](CC(=O)NCCCN2CCCC2=O)C[C@@]2(C(=O)OC)C1=C[C@H](COCc1ccccc1)O[C@@H]2C	0	/	/	/	/
CCC(NC(=O)CCc1c(C)c2cc3c4c(oc3cc2oc1=O)CCCC4)C(=O)O (configuration not stated)	65*	4	13	29	11
Clc1ccc(-c2csc(=Nc3cccnc3)n2CCCn2ccnc2)cc1Cl	57*	-26	41	30	46
Nc1c(C(=O)Nc2cccc(C(=O)O)c2)sc2nc3c(cc12)CCCC3	-38	-154	-80	57*	-94
Oc1cccc2ccc(Nc3ccccn3)nc12	-8	24	-5	75*	39
COc1ccccc1C(=O)CSc1nnc(-c2ccncc2)n1-c1ccc(Cl)cc1	-20	/	/	/	/
COc1ccc(CNC(=O)[C@@H]2CC=C[C@@H]3CCN(Cc4ccc(Cl)c(Cl)c4)C(=O)[C@@H]32)cc1	0	-5	7	0	6
COc1ccc(CN(CCN2CCOCC2)C(=O)c2cc(F)cc(F)c2)cc1OC	-8	/	/	/	/
COc1ccc(C(=O)Nc2nc3ccccc3[nH]2)cc1	40	-70	-7	55*	-18
CCCN(C(=O)c1cn(CCC)c2ccccc12)c1ccc(Oc2cccnc2)cc1	9	/	/	/	/
O=C1c2ccccc2C(Nc2cccnc2)N1Cc1ccccc1 (configuration not stated)	1	3	-1	82*	-3
COc1cc(/C=N/NS(=O)(=O)c2ccc(C)cc2)ccc1OCc1ccc(C(=O)O)cc1	-26	-180	-135	61*	-98
O=C(Nc1ccc2c(c1)OCO2)N1CCC(c2nc3ccc(Cl)cc3[nH]2)CC1	-14	/	/	/	/
O=C(CC1CCCC1)N[C@@H](Cc1cccnc1)C(=O)N1CCC[C@H]1C(=O)NCCc1ccccc1Cl	10	/	/	/	/
N=C(N)c1ccccc1	-11	-18	-6	82*!	-8
CCCCCCCCN1C(=O)[C@@H](CC(=O)N2CCN(C(=O)OCC)CC2)C[C@@]2(C(=O)OC)C1=C[C@H](C(C)C)O[C@@H]2C1CC1	9	/	/	/	/
O=C(Nc1ccccc1)C1=C(c2ccccc2)S(=O)(=O)CCS1(=O)=O	54*	0	-31	72*	-24
COc1ccc(NC(=S)NCc2cccs2)cc1	-16	-16	-16	57*	-15
C[C@@H](C(=O)Nc1ccc2c(c1)OCCO2)n1c(=O)[nH]c2ccccc2c1=O	41	52	61	43*	67*
CCC(=O)OC1c2ccccc2C(=O)N1Cc1ccccc1 (configuration not stated)	-13	-11	4	87*	14
CCOc1ccc(C2=C(C=C(C#N)C#N)C(c3ccccc3)c3ccccc3O2)cc1 (configuration not stated)	-3	-3	5	-6	16
CCn1c(C)nc2cc(-c3nc4n(n3)Cc3ccccc3-4)ccc21	/	95*	91*	86*	86*
COc1ccc(Oc2c(Cl)cnn(CC(=O)C(c3ccccc3)c3ccccc3)c2=O)cc1	-4	/	/	/	/
COc1ccc(N2CCN(CCCNC(=O)CCCn3c(=O)[nH]c4ccsc4c3=O)CC2)cc1	-22	17	2	-3	0
COC(=O)c1cc(C)nc2c1C(=O)C(=O)C=C2N1CCOCC1	57*	22	62*	14	71*
CCCCCCCCNS(=O)(=O)CC1NCc2ccccc21 (configuration not stated)	24	/	/	/	/
c1ccc(-c2noc(-c3ccc4c(c3)OCO4)n2)nc1	28	-54	28	78*	60
O=C(CSc1nnc(-c2cccs2)o1)c1ccc2c(c1)OCO2	-1	/	/	/	/
COc1ccc(S(=O)(=O)NC(CC(=O)NCc2ccco2)C(C)C)cc1 (configuration not stated)	-4	2	-4	84*	-13

Screens deposited in PubChem BioAssay by several laboratories.
